# Shown are actives, neighbours in structure and some others; about 2.7% of the full set was active somewhere.
# HepG2 tox: HepG2 cytotoxicity, counter-screen for TGF-b inhibitors. actives 0.76% (n = 410,000). Potency, µM (titrated, usually from 46.1 µM), actives largely listed as cytotoxic. HepG2 CAGA-GFP viability, ATP luminescence, 18 h
#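 HepG2 CAGA-GFP cells (1000/well, DMEM with 1% FBS) received compound, then TGF-beta at 500 pg/mL final, and were incubated 18 hours at 37 degrees C. Viability was read by CellTiter-Glo luminescence. Media-only wells were set as complete cell-killing and DMSO as no toxicity.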
# TGFb SMAD3 inh: blocks TGF-b signaling | HepG2 CAGA-GFP TGF-b/SMAD3 reporter, GFP fluorescence, 18 h; TGF-beta stimulated, 500 pg/mL final | Potency, µM (doses to about 46.1 µM), hits mostly inhibitors | actives 1.2% (n = 410,000) | AID 588855; also: nearly all actives have a fitted effect of over 65% in size
#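 Per well, imaged GFP fluorescence of HEPG2 CAGA-GFP cells gives the signal; cells get compound, then TGF-beta (500 pg/mL final), 18 h at 37 degrees C; %Activity versus -TGF-beta and +DMSO controls.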
# ATXN viability: reduces viability in counter-screen for ATXN expression inhibitors | S2 cells (HEK-293 line with an ATXN2-luciferase reporter) viability, CellTiter-Fluor protease fluorescence, 24 h | Potency, µM (highest dose often 56.7 µM), usual class: cytotoxic | actives 0.49% (n = 400,000); also: nearly all actives have a fitted effect of over 40% in size
# ATXN2 expr inh: reduces ATXN2 reporter expression in HEK-293 cells; HEK-293 ATXN2-luciferase reporter, luminescence, 24 h; actives 0.72% (n = 360,000); AID 1745845; Potency, µM (highest dose often 57 µM), usual class: inhibitors; also: nearly all actives have a fitted effect of over 55% in size
#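 qHTS (up to 57 uM final) was run with 24 h compound exposure of reporter cells at 37 °C. Each well was multiplexed: SteadyGlo luminescence measured ATXN2-luciferase expression after a fluorogenic Gly-Phe-AFC viability readout (25 uM final).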
# 12-LOX inh: inhibitors of human 12S-lipoxygenase ALOX12 | P18054 | purified 12hLO, xylenol orange hydroperoxide absorbance | Potency, µM (doses to about 108 µM), actives largely listed as inhibitors | actives 1.1% (n = 580,000) | AID 1671190
# Target sequence (P18054 whole entry, looked up): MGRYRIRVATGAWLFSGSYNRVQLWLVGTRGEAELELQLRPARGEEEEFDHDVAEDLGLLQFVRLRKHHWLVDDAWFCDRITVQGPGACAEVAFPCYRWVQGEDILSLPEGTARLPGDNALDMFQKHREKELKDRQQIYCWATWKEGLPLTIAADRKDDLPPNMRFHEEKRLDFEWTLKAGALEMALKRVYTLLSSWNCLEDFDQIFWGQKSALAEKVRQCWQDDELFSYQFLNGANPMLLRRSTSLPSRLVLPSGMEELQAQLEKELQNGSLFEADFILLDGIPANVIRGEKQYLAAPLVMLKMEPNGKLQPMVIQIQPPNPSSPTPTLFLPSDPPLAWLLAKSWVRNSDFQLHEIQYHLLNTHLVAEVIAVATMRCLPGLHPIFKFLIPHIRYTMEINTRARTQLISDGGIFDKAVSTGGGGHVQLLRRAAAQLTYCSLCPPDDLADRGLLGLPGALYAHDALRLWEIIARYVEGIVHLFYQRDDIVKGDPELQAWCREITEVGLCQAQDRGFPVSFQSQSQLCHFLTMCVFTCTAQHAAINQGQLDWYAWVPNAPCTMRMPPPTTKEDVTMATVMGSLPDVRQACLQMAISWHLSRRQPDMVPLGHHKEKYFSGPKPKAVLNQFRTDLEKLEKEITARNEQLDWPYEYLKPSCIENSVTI
#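 Hydroperoxide product was detected by ferrous iron/xylenol orange as the 573 to 405 nm absorbance ratio. Arachidonic acid at 40 uM (final) was turned over for 30 min at room temperature by 150 nM human 12hLO, pH 7.0 Hepes buffer, after 15 min compound preincubation.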
# Hits are given with their value; i = inactive; ? = inconclusive; nt = no result given; ! = not confirmed by another sample; [ ] = remark or other dose. Calls follow the shape of the dose curve; as a rule, active = well fitted curve in the direction sought with a large enough effect; inconclusive = small, poorly fitted or top-dose-only effect, or another doubt; inactive = no such curve, though single readings can be large; an effect the other way counts as inactive or inconclusive.
SMILES,HepG2 tox,TGFb SMAD3 inh,ATXN viability,ATXN2 expr inh,12-LOX inh
N#Cc1cccnc1NCCc1coc(-c2ccccc2)n1,nt,nt,nt,nt,i
N#Cc1c2nc3ccccc3nc2n2cc(NC(=O)c3ccc(F)cc3)ccc12,i,i,i,i[11.3 µM],39.8µM
COc1ccccc1N1CCN(CC(O)COc2ccc(C)cc2C(C)(C)C)CC1 (configuration not stated),16µM,?,nt,nt,?
c1ccc2c(c1)CCCc1cc(NCCN3CCOCC3)nnc1-2,i,i,i,i,i
C=CCn1c(N2CCN(c3ccccc3)CC2)nc2c1c(=O)[nH]c(=O)n2C,nt,nt,nt,nt,i
O=C(Cc1ccccc1)N(CC1CCOC1)C1CC1 (configuration not stated),nt,nt,nt,nt,i
Cc1ccc(NC(=O)Cn2c(C)cc(C)c(C#N)c2=O)c(Cl)c1,i,i,i,i,i
CCCCCCn1c(=O)n2n(c1=O)[C@@H]1CN(S(=O)(=O)c3ccc(C)cc3)C[C@]1(O)[C@@H](OC(=O)NCC1CCCCC1)C2,i,?,nt,?,i
Cc1cccc(C(=O)NCCC(=O)N2CCCCCC2)c1,nt,nt,nt,nt,i
Nc1cc2nc3ccccc3oc-2cc1=O,4.5µM,?,?,i,i
Cc1ccc2c(c1)COc1c3ccc(C(=O)O)cc3nn1-2,i,i,i,7.9µM,i
O=C(Cc1n[nH]c(=O)c2ccccc12)Nc1ccc(S(=O)(=O)N2CCCC2)cc1,nt,nt,nt,nt,i
Cc1c(F)cccc1NC(=O)Nc1cccc(-c2ccc(N3CCOCC3)nn2)c1,nt,nt,nt,nt,i
COc1cc2c(cc1OC)C(c1ccc(-c3ccc(Cl)c(Cl)c3)o1)=NCC2,11µM!,11µM,i,?,?
Cc1cccc(CN2CCN(S(=O)(=O)c3c(C)noc3C)CC2)c1,nt,nt,nt,nt,i
O=C(Nc1nnc(-c2ccc(Cl)cc2)o1)C1CCN(S(=O)(=O)c2cc(F)ccc2F)CC1,nt,nt,nt,nt,i
COCCSc1ccccc1C(=O)Nc1cccnc1,i,i,i,i,22µM
N=c1c2c(ncn1CCCO)Oc1c(ccc3ccccc13)C2c1ccccc1 (configuration not stated),i,?,14µM,nt,?
Fc1cccc(/C=C2\CCCC3=C2NC(=S)NC3c2cccc(F)c2)c1 (configuration not stated),i,8.9µM,i,nt,?
Cc1cc2nc(-c3ccc(SCC(=O)N4CCOCC4)nc3)[nH]c2cc1C,i,i,i,i,i
Clc1cc(Br)ccc1OCCn1ccnc1,i,i,?,i,0.71µM
O=C1CCSC2(C(=O)N(Cc3ccc(F)cc3)c3ccccc32)N1c1ccccc1 (configuration not stated),i,?,nt,nt,i
CCn1nc(C)c(C(=O)Nc2cc(Oc3cc(C)cc(C)c3)cc([N+](=O)[O-])c2)c1C,i,14µM,i,i,i
CC(=O)c1c2c3c(c(Br)ccc3n(C)c1=O)C(=O)c1ccccc1-2,i,i,?,i,i
COc1ccc(C2(C(=O)Nc3cc(C)on3)CCOCC2)cc1,i,i,i,i,i
SMILES,HepG2 tox,TGFb SMAD3 inh,ATXN viability,ATXN2 expr inh,12-LOX inh
O=C(Nc1cccnc1Oc1ccccc1)c1cc(F)ccc1Br,nt,nt,nt,nt,i
Cc1ccccc1-c1nc2c(=O)n(C)c(=O)nc-2n(C)n1,1.12µM,0.631µM,nt,nt,nt
COCCn1c(N(C)C)nc2c1c(=O)[nH]c(=O)n2C,nt,nt,nt,nt,i
CCN(CC)S(=O)(=O)c1ccc(-c2nc(C#N)c(NCc3ccccc3)o2)cc1,nt,nt,nt,nt,i
COc1ccccc1C1=NS(=O)(=O)N(C)C(C(=O)N2CCCCC2C)=C1 (configuration not stated),nt,nt,nt,nt,i
CCCOc1ccc(/C=C2/C(=O)ON=C2C)cc1Cl,i,i,?,i,5.6µM
COc1ccc(N/N=C(/N=Nc2nc(C)cc(=O)[nH]2)c2ccccc2)cc1,i,?,28µM,?,i
Cc1ccc(C(NC(=O)COc2ccccc2C(N)=O)c2cccs2)cc1 (configuration not stated),nt,nt,nt,nt,i
N#C/C(=C\c1ccc(O)c([N+](=O)[O-])c1)c1nc2ccccc2s1,i,13µM,?,i,22µM
Cc1cc2ccccc2n1CC(=O)N1CCN(CC(=O)N2CCCC2)CC1,nt,nt,nt,nt,i

# High-throughput results from PubChem BioAssay.
